# From the supplement of paper PMC8728848
# About 410 targets per protein were measured; listed, in parts, are those with the strongest signals and a random draw of the rest.
# B1: NESD (Drosophila melanogaster), NP_610025.1 (protein)
# chain: MGHHHHHHSSGVDLGTENLYFQSMMEVFTFEKSYLERLKEAEAVLSWEGAVMPASQVRSEWKSYVELKIEPAGWQAIWKIPRVICEDLKLRYPTIVYGYVEQVIFDELKAVFVVTAVQDSDVHLPESNEVSLVELWPTVQQENAALNVDTTAECIDRLRFFYTHVWMPWDKDYDDDRDWVQQHLQARIQLVCDLSKNRLPRPLALHMRTLLAEAKYIQQRLDYLELDLSDAESDDEAVELNDSVAEPARKQSKAGSANGCLNVSSLPVTDLMCLHLRMAIIRSEFEILENPEMRRAYSELQSNSLKRLRCSSGRTRQSEDLLVERNSISHVVTLPGKLQQQLELLKLAQTLVKPESKVQLSNTLQDVLSICQSNDDILLSPGEHTIKFLEHLNDNGSLRGLTQPEAILSPAADLSLLPVVCSSDEDSTLLVIDGDYTLSELVLDCRHVRRGILLRNGTLTMRGCRLLGDGSSSTQEGIVCMPGASVELKSCLIENFAVGVSMRPKSSAELGSVQFKTCKTGLELLEKSASVNLQGSKCSFENCALGILADGFVLGEQRTEKVLVLNKFSELQRYNEDNLLGNCSFYNCKKNVRVFNESGQLLAQRSHQQLLEDELGGENKENIQLV
# What was measured:
# Experiment in all cases: glycan array binding signal (z-score within array); higher = stronger binding
# Conditions in all cases: glycan notation: IUPAC condensed, linker removed
# Fuc(a1-2)Gal = molecular target: Fuc(a1-2)Gal
# Summary of the method: (§1)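 Arrays were curated from the Consortium for Functional Glycomics database, 3228 in total, and kept only where the protein sequence was available. Binding is expressed as a within-array Z-score. This score was averaged across arrays of the same protein sequence at different concentrations or buffers and across linkers, and negative values can be read as non-binding.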
# [1] = molecular target: Fuc(a1-3)[Gal3S(b1-4)]GlcNAc6S
# Summary of the method: as §1
# Gal(a1-3)Gal(b1-4)Glc = molecular target: Gal(a1-3)Gal(b1-4)Glc
# Summary of the method: as §1
# Gal(a1-3)Gal(b1-4)GlcNAc = molecular target: Gal(a1-3)Gal(b1-4)GlcNAc
# Summary of the method: as §1
# Gal(a1-4)Gal(b1-4)Glc = molecular target: Gal(a1-4)Gal(b1-4)Glc
# Summary of the method: as §1
# Gal(b1-3)GlcNAc = molecular target: Gal(b1-3)GlcNAc
# Summary of the method: as §1
# [2] = molecular target: Gal(b1-3)[Fuc(a1-4)]GlcNAc(b1-3)Gal(b1-4)[Fuc(a1-3)]GlcNAc
# Summary of the method: as §1
# Gal(b1-4)Glc = molecular target: Gal(b1-4)Glc
# Summary of the method: as §1
# Gal(b1-4)Glc6S = molecular target: Gal(b1-4)Glc6S
# Summary of the method: as §1
# [3] = molecular target: Gal(b1-4)GlcNAc(b1-3)Gal(b1-4)GlcNAc
# Summary of the method: as §1
# [4] = molecular target: Gal(b1-4)GlcNAc(b1-3)Gal(b1-4)GlcNAc(b1-3)Gal(b1-4)GlcNAc
# Summary of the method: as §1
# Gal3S(b1-4)GlcNAc = molecular target: Gal3S(b1-4)GlcNAc
# Summary of the method: as §1
# [5] = molecular target: Gal3S(b1-4)[Fuc(a1-3)]Glc
# Summary of the method: as §1
# Gal3S4S(b1-4)GlcNAc = molecular target: Gal3S4S(b1-4)GlcNAc
# Summary of the method: as §1
# Gal3S6S(b1-4)GlcNAc6S = molecular target: Gal3S6S(b1-4)GlcNAc6S
# Summary of the method: as §1
# Gal4S(b1-4)GlcNAc = molecular target: Gal4S(b1-4)GlcNAc
# Summary of the method: as §1
# Glc(a1-6)Glc(a1-6)Glc = molecular target: Glc(a1-6)Glc(a1-6)Glc
# Summary of the method: as §1
# [6] = molecular target: Man(a1-2)Man(a1-2)Man(a1-6)[Man(a1-3)]Man
# Summary of the method: as §1
# Man(a1-2)Man(a1-3)Man = molecular target: Man(a1-2)Man(a1-3)Man
# Summary of the method: as §1
# [7] = molecular target: Man(a1-2)Man(a1-3)[Man(a1-2)Man(a1-6)]Man(a1-6)[Man(a1-2)Man(a1-2)Man(a1-3)]Man(b1-4)GlcNAc(b1-4)GlcNAc
# Summary of the method: as §1
# [8] = molecular target: Neu5Ac(a2-3)Gal(b1-3)GalNAc(b1-3)Gal(b1-4)GlcNAc
# Summary of the method: as §1
# [9] = molecular target: Neu5Ac(a2-3)Gal(b1-4)[Fuc(a1-3)]GlcNAc6S
# Summary of the method: as §1
# [10] = molecular target: Neu5Ac(a2-6)Gal(b1-4)GlcNAc(b1-2)Man(a1-3)[Gal(b1-4)GlcNAc(b1-2)Man(a1-6)]Man(b1-4)GlcNAc(b1-4)GlcNAc
# Summary of the method: as §1
binder,measurement,setting,value
B1,glycan array binding signal (z-score),Fuc(a1-2)Gal,0.437
same,glycan array binding signal (z-score),[1],1.18
same,glycan array binding signal (z-score),Gal(a1-3)Gal(b1-4)Glc,-0.126
same,glycan array binding signal (z-score),Gal(a1-3)Gal(b1-4)GlcNAc,-0.108
same,glycan array binding signal (z-score),Gal(a1-4)Gal(b1-4)Glc,-0.242
same,glycan array binding signal (z-score),Gal(b1-3)GlcNAc,-0.219
same,glycan array binding signal (z-score),[2],-0.47
same,glycan array binding signal (z-score),Gal(b1-4)Glc,3.98
same,glycan array binding signal (z-score),Gal(b1-4)Glc6S,2.75
same,glycan array binding signal (z-score),[3],0.201
same,glycan array binding signal (z-score),[4],0.303
same,glycan array binding signal (z-score),Gal3S(b1-4)GlcNAc,0.142
same,glycan array binding signal (z-score),[5],-0.195
same,glycan array binding signal (z-score),Gal3S4S(b1-4)GlcNAc,0.201
same,glycan array binding signal (z-score),Gal3S6S(b1-4)GlcNAc6S,1.17
same,glycan array binding signal (z-score),Gal4S(b1-4)GlcNAc,0.349
same,glycan array binding signal (z-score),Glc(a1-6)Glc(a1-6)Glc,6.3
same,glycan array binding signal (z-score),[6],-0.364
same,glycan array binding signal (z-score),Man(a1-2)Man(a1-3)Man,-0.316
same,glycan array binding signal (z-score),[7],0.313
same,glycan array binding signal (z-score),[8],0.016
same,glycan array binding signal (z-score),[9],0.068
same,glycan array binding signal (z-score),[10],0.256
